Data from PubChem BioAssay AID1671189 (National Center for Advancing Translational Sciences (NCATS), 2021).
In all, about 1,100 compounds went through this assay and about 70 (6%) were called active. Entries that show only a call come without a potency. Roughly 22% stayed inconclusive and do not appear here. The call rests on the fitted dose curve; in most records, active means well fitted curve in the direction sought with a large enough effect; inconclusive means small, poorly fitted or top-dose-only effect, or another doubt; inactive means no such curve, though single readings can be large or run the other way. Many of the other results were omitted from the sample, so actives are more common in it than they were.

target: Polyunsaturated fatty acid lipoxygenase ALOX12 (Homo sapiens) (UniProt P18054); test: Confirmatory qHTS assay for inhibitors of human arachidonate 12S-lipoxygenase (ALOX12): Round 2; details: purified human 12-LOX, xylenol orange absorbance; series mostly up to 125 µM
Sequence (P18054 whole entry, looked up): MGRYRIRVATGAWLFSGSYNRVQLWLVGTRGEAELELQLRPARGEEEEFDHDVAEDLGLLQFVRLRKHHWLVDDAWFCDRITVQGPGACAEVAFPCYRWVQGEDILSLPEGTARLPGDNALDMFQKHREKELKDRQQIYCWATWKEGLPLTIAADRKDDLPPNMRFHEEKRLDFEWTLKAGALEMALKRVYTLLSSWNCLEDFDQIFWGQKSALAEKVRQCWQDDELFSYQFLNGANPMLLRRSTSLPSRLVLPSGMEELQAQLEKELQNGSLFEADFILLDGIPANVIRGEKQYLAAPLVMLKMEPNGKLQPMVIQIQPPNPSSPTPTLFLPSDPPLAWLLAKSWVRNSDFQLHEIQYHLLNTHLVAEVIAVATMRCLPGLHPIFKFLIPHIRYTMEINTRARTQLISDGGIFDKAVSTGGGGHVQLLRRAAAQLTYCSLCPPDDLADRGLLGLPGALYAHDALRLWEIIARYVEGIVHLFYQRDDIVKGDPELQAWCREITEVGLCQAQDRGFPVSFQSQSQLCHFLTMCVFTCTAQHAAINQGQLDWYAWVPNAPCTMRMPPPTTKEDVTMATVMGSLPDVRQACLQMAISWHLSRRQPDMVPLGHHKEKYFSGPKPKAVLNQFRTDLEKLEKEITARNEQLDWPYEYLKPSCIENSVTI
Description: Assay Provider: Theodore R. Holman Ph.D. University of California, Santa Cruz, California Human lipoxygenase 12hLO is a member of the closely related lipoxygenase family of enzymes which catalyze the site-specific oxidation of arachidonic acid to various hormone precursor molecules and as such is a candidate for drug development in a variety of disease areas, such as cancer and inflammation. Inhibition of 12hLO activity was screened by utilizing arachidonic acid as a substrate. The extent of hydroperoxide product formation was measured by a secondary chromogenic reaction in which xylenol orange (XO, Sigma-Aldrich, cat. number 39,818-7) reacts with the ferric ions produced from the reaction between the hydroperoxide and ferrous ions. The Fe (III)-XO complex is characterized with red-shifted absorbance at 560 nm. A purified preparation of human 12hLO was supplied by Dr. Holman laboratory, University of California, Santa Cruz.
PROTOCOL TABLE SEQUENCE No. (e.g., 1, 2, 3, etc.); […] (e.g., Cells, Incubation, Reagent, etc.); VALUE; DESCRIPTION 1; Enzyme; 3 uL; 150 nM 12hLO enzyme solution dispensed in 1536-well Greiner black, clear bottom plates. 2; Compound; 23 nL; compounds and controls were added. 3; Incubate; 15 min; room temperature. 4; Substrate; 1 uL; 40 uM arachidonic acid (final concentration). 5; Incubate; 30 min; room temperature. 6; Reagent; 4 uL; Fe-XO solution was added to each well. 7; Incubation; 30 min; room temperature 8; Detector; absorbance; Read 1 at 405 nm absorbance using ViewLux (PerkinElmer) CCD imager. 9; Detector; absorbance; Read 2 at 573 nm absorbance using ViewLux (PerkinElmer) CCD imager. NOTES (numbers refer to sequence above) 1; 150 nM 12hLO (final concentration) in buffer solution (25 mM Hepes, 0.01% Triton X-100, pH 7.0) was dispensed in columns 1, 2, 5-48. Column 1 is neutral (100% activity). Buffer only was dispensed in columns 3 and 4 as no enzyme negative controls. The plates were covered with metal lids with gas-exchange holes. 2; Compounds were pin transferred via a Kalypsys Pin Tool (Wako USA) in column 5 - 48. Control compound was transferred in column 2, titration of nordihydroguaiaretic acid (NDGA, Sigma-Aldrich, N5023) with top concentration of 20 mM in DMSO then 1:3 dilution in duplicate. Dilution factor of 23 nL into 4 uL final assay volume. 3; Covered assay plates were incubated for 15 min at room temperature. 4; Substrate was added to start the reaction; 40 uM arachidonic acid (Sigma-Aldrich, St. Louis, MO) was dispensed throughout the plate. 6; Chromogenic detection reagent solution (divalent iron/xylenol orange, Fe-XO) was added to each well: 200 uM xylenol orange, 300 uM ferrous ammonium sulfate prepared freshly in 50 mM sulfuric acid. 8, 9; Two absorbance readouts were obtained at 405 nm and at 573 nm using a ViewLux high-throughput CCD plate imager (PerkinElmer). The 573 to 405 (Read 2 / Read 1) absorbance ratio was used to compute reaction progress.
Potency means the concentration at half of the fitted maximal effect.

| Compound | Potency |
| --- | --- |
| NC(Cc1ccccc1)C(=O)N1CCC2(CC1)CN(C(=O)c1ccc(Cl)cc1)CCO2 (configuration not stated) | inactive |
| CN1CCC(C(=O)N2Cc3ccccc3OC3(CCN(C(=O)N(C)C)CC3)C2)CC1 | inactive |
| O=C1N[C@@H]2CCN(S(=O)(=O)c3ccc(Cl)cc3)[C@@H]2C(=O)N1c1ccc(Oc2ccccc2)cc1 | 7.94 µM (active) |
| C1CNCC(c2nc(C3CCOCC3)no2)C1 (configuration not stated) | inactive |
| CCOC(=O)Cn1c(=O)n(-c2ccccc2OC)c2nc(-c3ccccc3F)nc(C(N)=O)c21 | 11 µM (active) |
| CC(=O)N1CCC2(CC1)CN(C(=O)Cc1csc(N)n1)Cc1ccccc1O2 | inactive |
| COc1ccc(-c2nc(C3CC3)nc3c2CN([S+](=O)([O-])c2ccccc2)CC3)cc1 | inactive |
| CC(=O)N1CCn2cc(C(=O)N3CCOCC3)nc2C1 | inactive |
| O=C(N1CCCCC1)N1CCCC(c2nnc3n2CCNC3)C1 (configuration not stated) | inactive |
| Cn1nc(C2CCCN2)c2c(C(=O)NCc3ccc(F)cc3)cc(C3CC3)nc21 (configuration not stated) | inactive |
| COCCNC(=O)c1cc(C2CC2)nc2onc(C3CCCN3)c12 (configuration not stated) | inactive |
| Cc1ccc(-c2cc(-c3ccc(C)o3)nc(N)c2C#N)cc1 | 3.06 µM (active) |
| O=C(c1ccc(Cl)cc1)N1CC2(CCN(Cc3ccc(Cl)cc3)C2)Cc2ccccc21 (configuration not stated) | 1.56 µM (active) |
| O=C(N1CCOCC1)N1CCCC1c1nnc2n1CCNC2 (configuration not stated) | inactive |
| NCC(=O)N1Cc2ccccc2CC2(CCCCN2CC2CCOCC2)C1 (configuration not stated) | inactive |
| Cn1ccnc1C(O)c1cc2n(n1)CCN(S(=O)(=O)C1CC1)C2 (configuration not stated) | inactive |
| COc1cccc(N2C(=O)NC(=NC3CCCCC3)C23CCCN([S+](=O)([O-])c2cccs2)C3)c1 (configuration not stated) | inactive |
| COc1cccc(CNc2ncnc3c2CN(C2CCCNCC2)C(=O)CN3C)c1 (configuration not stated) | inactive |
| CN1CC(=O)N(C2CCCNC2)Cc2c1ncnc2N1CCN(Cc2ccccc2)CC1 (configuration not stated) | inactive |
| O=C1c2ccccc2CN1C1CCN(Cc2ccsc2)CC1 | inactive |
| COc1cccc(-c2ccc(CN)cc2)c1 | inactive |
| COC(=O)[C@@H]1Cc2nc[nH]c2CN1C1CCOCC1 | inactive |
| CNC(C)c1ccc(Oc2ccccc2)cc1 (configuration not stated) | inactive |

| Compound | Potency |
| --- | --- |
| CCOC(=O)N1CCC(N2CCCC(CCC(=O)Nc3ccc(OC)c(Cl)c3)C2)CC1 (configuration not stated) | 12.6 µM (active) |
| Fc1ccc(OC2CN(Cc3ccc(C(F)(F)F)cc3)C2)cc1F | inactive |
| CCOCCNc1ncnc2c1CN(C1CCNCC1)C(=O)CN2C | inactive |
| O=Cc1cccc(N2CCN(C(=O)c3ccc4c(c3)OCO4)CC2=O)c1 | inactive |
| CN1CC(=O)N(C2CCCNCC2)Cc2c1ncnc2N1CCC(N2CCCCC2)CC1 (configuration not stated) | inactive |
| O=C(Nc1ccc(Oc2ccccc2)cc1)O[C@@H]1CO[C@H]2[C@@H]1OC[C@@H]2NS(=O)(=O)c1ccc(Cl)cc1 | 5.01 µM (active) |
| CCc1nc2c(c(-c3ccc(OC)cc3)n1)CCN(Cc1ccc(OC)cc1)CC2 | inactive |
| COc1ccc(N2CC3CCC(C2)N3Cc2cccc(Cl)c2)cc1 | inactive |
| COc1ccc(CN2Cc3[nH]cnc3C[C@H]2c2nc(-c3ccncc3)no2)cc1 | inactive |
| CCOc1ccccc1CN1CCCCC12Cc1ccccc1CNC2=O (configuration not stated) | inactive |
| CN1CCCC2(Cc3ccccc3CN(C(=O)c3ccc(Cl)cc3)C2)C1 (configuration not stated) | inactive |
| O=C(O)CCC(=O)N1Cc2ccccc2CC2(CCCN2Cc2cccnc2)C1 (configuration not stated) | inactive |
| CCC(CC)Nc1ncnc2c1CN(C1CCCNCC1)C(=O)CN2C (configuration not stated) | inactive |
| Cc1cc(C)cc(-c2ccc(CN3CCCC(c4nc5ccc(F)cc5c(=O)[nH]4)C3)cc2)c1 (configuration not stated) | inactive |
| CC(=O)NCc1cc(Cl)c2cccnc2c1O | 1.93 µM (active) |
| O=S(=O)(Nc1ncc(CN2CC[C@H]3CNC[C@H]32)cn1)c1ccccc1 | inactive |
| CC(C)Nc1ncnc2c1CN(C1CCCNC1)C(=O)CN2C (configuration not stated) | inactive |
| CCC(=O)NC(c1ccco1)c1cc(Cl)c2cccnc2c1O (configuration not stated) | 2.17 µM (active) |
| O=C(O)c1cccc(-c2cnc3ccccc3c2)c1 | inactive |
| CCOCCCNc1ncnc2c1CN(C1CCNCC1)C(=O)CN2C | inactive |
| O=C(N1CCCC1)N1CCN(c2ccc(Cl)nn2)C(=O)C1 | inactive |
| COCc1cc(C[C@@H]2CC[C@H](O)[C@@H](CNC(=O)NC(C)C)O2)no1 | inactive |
| O=C1NCc2ccccc2CC12CCCN2Cc1ccsc1 (configuration not stated) | inactive |

| Compound | Potency |
| --- | --- |
| O=C1NCc2ccccc2CC12CCN(Cc1ccc(Br)cc1)C2 (configuration not stated) | 17.5 µM (active) |
| CC(=O)NC(C)c1cc(Cl)c2cccnc2c1O (configuration not stated) | 6.85 µM (active) |
| O=C1NCc2ccccc2CC12CCN(Cc1ccc(Oc3ccccc3)cc1)C2 (configuration not stated) | 55.5 µM (active) |
| CC[C@@](N)(C(=O)O)c1ccc(C(=O)O)cc1 | inactive |
| CCOC(=O)Cn1c(=O)n(-c2ccccc2OC)c2nc(-c3cccc(F)c3)nc(C(N)=O)c21 | 4.4 µM (active) |
| Cc1noc(C)c1C(=O)N1Cc2ccccc2CC2(CCCN(CC3CCNC3)C2)C1 (configuration not stated) | inactive |
| CN1CC(=O)N(C2CCNCC2)Cc2c(NC3CCCCCC3)ncnc21 | inactive |
| COc1ccc(N2CC3CCC(C2)N3C(=O)c2ccc3c(c2)OCO3)cc1 | inactive |
| Cn1nc(C2CCCNC2)c2c(C(=O)NCC(F)(F)F)cc(C3CC3)nc21 (configuration not stated) | inactive |
| COc1ccccc1-c1ccc(CN2CCCC(c3nc4ccc(F)cc4c(=O)[nH]3)C2)cc1 (configuration not stated) | inactive |
| Cc1cccc(CN2CCN(Cc3nc(-c4ccco4)oc3C)C(C)C2=O)c1 (configuration not stated) | inactive |
| CNCc1ccccc1Cl | inactive |
| O=C(NCC(F)(F)F)c1cc(C2CC2)nc2c1c(C1CCCN1)nn2-c1ccccc1 (configuration not stated) | inactive |
| Cc1cc(C(=O)NC2CC2)c2c(C3CCNCC3)noc2n1 | inactive |
| COc1ccc(Nc2cnc3ccc(-c4cccc(CO)c4)nn23)cc1OC | inactive |
| COc1ccc(OC2CN(Cc3cccc4ccccc34)C2)cc1 | inactive |
| CC(NC(=O)C1CCN(c2cc(C(F)(F)F)ncn2)CC1)c1ccccc1 (configuration not stated) | inactive |
| CSc1ccc(-c2ccc(C=O)cc2)cc1 | inactive |
| CN1CC(=O)N(C2CCCNCC2)Cc2c1ncnc2N1CCCC(O)C1 (configuration not stated) | inactive |
| CN1CC(=O)N(C2CCCNCC2)Cc2c(NCC3CC3)ncnc21 (configuration not stated) | inactive |
| OCC1CN(c2ncccn2)CC12CCN(Cc1cccc3[nH]ccc13)CC2 (configuration not stated) | inactive |
